Compound activity as filed in PubChem.
Cycloheximide cs: counter-screen for Shiga toxin inhibitors: cycloheximide protein synthesis inhibition; 12% of 300,000 active; max response, %; cell reporter, cycloheximide protein synthesis inhibition counterscreen; AID 2314; in the data active means max response mostly above about 13%, no sharp cut-off; inactive means mostly below about 14%; further: read at 38.3 µM for the half of the compounds with a filed dose; 0% is about no effect
LmPK inhibitor: blocks Leishmania mexicana pyruvate kinase activity | purified LmPK, Kinase-Glo ATP luminescence, 1 h | Potency, µM (top dose mostly 57.5 µM), for the others: at the top dose activity change, negative = inhibition, usual class: inhibitors | 0.37% of 290,000 active | AID 1721; further: potency means the concentration at half of the fitted maximal effect; on the % scale 0 is the no-effect control and ±100 the full control effect
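Kinase-Glo luminescence read after 1 h RT reaction of 0.1 nM LmPK with 0.5 mM PEP and 0.1 mM ADP. Activity scaled between uninhibited and enzyme-free controls.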
RE007 growth inh: less growth of the S. pombe RE007 Vpr strain; AID 651644; Potency, µM (top dose mostly 92.2 µM), for inactives: at the top dose activity change, negative = less growth, most hits filed as inhibitors; S. pombe RE007 Vpr strain, BacTiter-Glo ATP luminescence, 24 h; 0.21% of 360,000 active; active means well fitted falling curve with a large enough effect; inconclusive means small, poorly fitted or top-dose-only effect; inactive means no such curve, though single readings can be large or run the other way; further: potency means the concentration at half of the fitted maximal effect; on the % scale 0 is the no-effect control and ±100 the full control effect; nearly all actives have a fitted effect of over 50% in size
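Fission yeast RE007 carrying one integrated HIV-1 vpr copy, seeded at OD 0.01 in PMG+AL medium with 23 nL pinned compound. Grown 24 h at 30 degrees; viability read by BacTiter-Glo luminescence after 5 min.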
Shiga toxin inh: Shiga toxin inhibition | Vero cells, Shiga toxin protein synthesis inhibition reporter | inhibition, % at 38.7 µM | 9.2% of 290,000 active; in the data active means inhibition mostly above about 28%, no sharp cut-off; inactive means mostly below about 43%; further: 0% is about no effect
FBPA Giardia inh: Giardia lamblia aldolase inhibition. A8B2U2. purified Giardia FBPA. Potency, µM (doses to about 59.6 µM), for the others: at the highest dose activity, negative = inhibition, usual class: inhibitors. 0.71% of 290,000 active; further: potency means the concentration at half of the fitted maximal effect; on the % scale 0 is the no-effect control and ±100 the full control effect; nearly all actives have a fitted effect of over 55% in size
Target sequence (A8B2U2 whole entry, looked up): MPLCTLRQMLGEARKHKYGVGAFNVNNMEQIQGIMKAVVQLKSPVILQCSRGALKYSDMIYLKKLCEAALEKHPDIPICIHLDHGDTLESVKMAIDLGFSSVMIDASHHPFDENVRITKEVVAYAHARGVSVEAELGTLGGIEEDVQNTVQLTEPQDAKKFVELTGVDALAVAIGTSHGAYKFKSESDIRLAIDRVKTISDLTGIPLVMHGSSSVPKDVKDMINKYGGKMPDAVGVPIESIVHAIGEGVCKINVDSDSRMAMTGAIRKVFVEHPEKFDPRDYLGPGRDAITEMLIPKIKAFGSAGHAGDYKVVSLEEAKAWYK
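40 nM FBPA preincubated 10 min at RT with compound (up to 57.5 uM final), then substrate plus GAPDH/TPI/NAD/arsenate coupling and diaphorase/resazurin added. Fluorescence read after 20 min at RT, 525/598 nm.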
TbPYK inhibitor: T. brucei pyruvate kinase inhibition; TbPYK enzyme, Kinase-Glo Plus ATP luminescence, 45 min; Q57TT1; 0.12% of 410,000 active; Potency, µM (top dose mostly 76.8 µM), for inactives: top-dose activity, negative = inhibition, actives largely listed as inhibitors; AID 624173; further: potency means the concentration at half of the fitted maximal effect; on the % scale 0 is the no-effect control and ±100 the full control effect; nearly all actives have a fitted effect of over 50% in size
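Activity of T. brucei pyruvate kinase was followed by Kinase-Glo Plus luminescence after the enzyme reacted 45 min at room temperature with 130 uM ADP (final) and substrate. Test compounds were added before ADP at multiple concentrations.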
Starred values were filed as active, the others as inactive; ? = inconclusive; / = not tested or not shown; + = active, no number; [ ] = another dose, or the depositor's remark. The entries come from a sample that favours hits as a whole. Unless noted, the call rests on the fitted dose curve; in most records, active means well fitted curve in the direction sought with a large enough effect; inconclusive means small, poorly fitted or top-dose-only effect, or another doubt; inactive means no such curve, though single readings can be large; an effect the other way counts as inactive or inconclusive.

SMILES	Cycloheximide cs	LmPK inhibitor	RE007 growth inh	Shiga toxin inh	FBPA Giardia inh	TbPYK inhibitor
COc1ccc(NCc2ccc3c(c2)OCO3)cc1Cl	22*	4%	5%	43*	-4%	-4%
c1ccc(CCSc2nccn2-c2ccccc2)cc1	52*	-3%	-16%	120*	-7%	-2%
OC(c1ccc(F)cc1)c1nc(-c2ccncc2)cs1 (centres undefined)	/	/	-12%[18.4 µM]	/	/	-6%
CCOc1cccc(C2c3c(oc4ccc(F)cc4c3=O)C(=O)N2c2cc(C)ccn2)c1 (centres undefined)	/	/	/	/	/	2%
Nc1ccc2oc(-c3ccccc3Cl)nc2c1	21*	?	?	36*	-6%	-17%
Fc1ccc(CSc2ccc(-c3cccs3)nn2)cc1	30*	2%	-15%	38	2%	-2%
Cc1ccc(NC(=O)/C(=C\C=C\c2ccccc2)NC(=O)c2ccccc2)cc1	11	-1%	35%	15	6%	-5%
COc1cccc(CCNC(=O)CCc2nnc(-c3ccc4c(c3)OCO4)o2)c1	10	-12%	7%	21	/	-3%
COC(=O)c1cccc(NC(=O)/C=C/c2cccc([N+](=O)[O-])c2)c1	15*	6%	3%	52	2%	-3%
CCc1ccc(C(=O)c2cn(CC(=O)Nc3cc(F)ccc3F)c3nc(C)ccc3c2=O)cc1	/	/	/	/	/	-15%
CO/N=C/c1ccc(Sc2ccccc2)c([N+](=O)[O-])c1	2	1%	-8%	-6	5%	-1%
O=C1c2ccccc2C(=O)N1CCCc1c[nH]c2ccc(Cl)cc12	14*	4%	17%	-8	-4%	7%
C/C(=N\NC(=O)c1cccnc1)c1cc2ccccc2o1	10	-7%	-2%	21	-6%	0%
CCn1nc(C)c(/C=N/NC(=O)c2c[nH]c3ccccc23)c1C	50*	-2%	-20%	40*	-1%	2%
O=C(N/N=C/c1cccs1)c1cccnc1	3	-7%	0%	27	1%	-17%
Cc1ccc(OCC(O)CN2CCN(Cc3ccc4c(c3)OCO4)CC2)c(C)c1 (centres undefined)	-3	-5%	2%	-16	1%	-2%
O=C(N/N=C/C(Cl)=C\c1ccccc1)c1ccco1	48*	-7%	-21%	113*	1%	0%
CC(=O)Oc1ccc(N2C(=O)[C@@H]3[C@H](C2=O)[C@H]2c4ccccc4C=NN2[C@@H]3C(C)=O)cc1	-2	-9%	5%	12	2%	-6%
Cc1noc(C)c1COc1cccc(C(=O)OCCOc2ccc(F)cc2)c1	26*	1%	-15%	52*	7%	3%
Cc1ccccc1Nc1nc(N)nc(COC(=O)CCS(=O)(=O)c2ccc(Cl)cc2)n1	/	/	-14%	/	/	2%
O=C(Nc1ccc(-n2cnnn2)cc1)c1cn2ccccc2n1	22*	-1%	-8%	30	4%	0%
O=C(O)CCCC(=O)N1N=C(c2ccccc2)CC1c1ccc2nccnc2c1 (centres undefined)	8	0%	11%	-2	7%	-15%
COc1cc(OC)c(NC(=O)c2c(C)oc3nc(C)nc(N4CCOCC4)c23)cc1Cl	/	/	/	/	/	-8%
COc1ccccc1NC(=O)c1oc2ccccc2c1NC(=O)Cc1cccs1	/	/	/	/	/	-7%
Cc1ccc(NC(=O)C2CCCN2S(=O)(=O)c2cccc3cccnc23)cc1C (centres undefined)	/	/	/	/	/	-10%
SMILES	Cycloheximide cs	LmPK inhibitor	RE007 growth inh	Shiga toxin inh	FBPA Giardia inh	TbPYK inhibitor
CN1c2ccccc2C(=O)NC1c1ccc(Cl)cc1 (centres undefined)	12*	-3%	3%	37	-1%	-11%
CCOc1ccc2nc(N3C(=O)/C(=C/c4ccc(Cl)cc4)NC3=S)sc2c1	13*	2%	-9%	2	6%	3%
CC1=NN(C(N)=S)C(=O)C1N=Nc1cccc(Cl)c1C (centres undefined)	26*	2%	-18%	37*	?	-2%
Cc1ccc(-n2nc(C)c3c(C)cc(=O)n(CC(=O)NC(C)c4ccccc4)c32)cc1 (centres undefined)	/	/	/	/	/	-1%
CCCCCCCCCCCCCCC(O)C[N+](C)(CCO)CCO (centres undefined)	/	/	32µM*	/	/	-1%
CCCCCCC(=O)N(O)C1CC(=O)N(c2ccc(Cl)cc2)C1=O (centres undefined)	-2	-25%	4µM*	1	-16%	-24%
CCCn1nnc(NC(=O)Cc2ccccc2)n1	-3	2%	6%	-26	3%	0%
COc1cccc(C2NC(=O)c3ccccc3O2)c1OC (centres undefined)	-6	2%	4%	-8	-26%	3%
O=C1/C(=C/c2ccc(Cl)cc2)SC(=S)N1CCC(=O)N1CCCCC1CCO (centres undefined)	-18	-7%	-13%	7	/	-7%
Cc1ccc(CSc2nnc(SCC(=O)N/N=C/c3c[nH]c4ccccc34)s2)cc1	19*	6%	-24%	42	?	-1%
Cc1cccc(OCC(=O)N2CCC(c3nc4ccccc4o3)CC2)c1C	/	/	/	/	/	-3%
COCCCNC(=O)C1CCN(C(=O)c2oc3cc4sc(N(C)C)nc4cc3c2C)CC1	36*	-5%	3%	60*	-4%	-8%
CCCn1nnc(NC(=O)c2ccc([N+](=O)[O-])cc2Cl)n1	24*	11%	-3%	62*	0%	-3%
CCn1cc2c(n1)-c1c(oc(C(=O)Nc3cccc(C)c3C)c1C)CC2	/	/	/	/	/	-3%
O=C(CN1CCN(S(=O)(=O)c2ccc(Br)cc2)CC1)Nc1ccc(F)cc1F	13*	-5%	6%	17	/	-3%
COc1cc(/C=N/Nc2nc3ccccc3[nH]c2=O)ccc1O	19	-6%	-2%	17*	-20%	0%
O=C(Nc1ccc(Cl)c(Cl)c1)c1cc(S(=O)(=O)N2CCN(c3cccc(Cl)c3)CC2)ccc1F	/	/	/	/	/	1%
CCCOc1ncnc2c1[nH]c1ccccc12	42*	2%	?	60	-6%	5%
COc1ccc(-c2noc(CNS(=O)(=O)c3ccccc3)n2)cc1	17*	-1%	6%	41	9%	1%
Cc1ccc(-n2c(=O)c3c(c4cc(C)ccc4n3C)n(CC(=O)Nc3ccc(F)cc3)c2=O)cc1	/	/	/	/	/	2%
CCSc1nnc(-c2ccccc2N=Cc2c(C)[nH]n(-c3ccccc3)c2=O)c(=O)[nH]1	13*	-6%	-5%	17	10%	-2%
Cc1ccc(OCCSc2nc3ccccc3n2CC(=O)N2CCCCC2)c(C)c1	/	/	/	/	/	-10%
O=[N+]([O-])c1cccc(/C([O-])=C(/C(=S)Nc2ccccc2)[n+]2ccccc2)c1	80*	-1%	-16%	+	-20%	-12%
CN(C)c1ccc(C2C3CCCc4ccccc4C3=NN2C)cc1 (centres undefined)	59*	3%	9%	96*	0%	4%
Cc1ccc(-n2nc(C)c3c2OC(N)=C(C#N)C3c2ccco2)cc1 (centres undefined)	22*	-1%	-17%	75*	-17%	-22%
Nc1ccc(C(=O)CC(=O)Nc2ccc(Cl)cc2)cc1	18*	4%	-14%	39	3%	3%
